# Reference: the supplement of paper PMC10646978
# ± gives the standard deviation.
# Legend:
# Conditions in all cases: modulator concentration 10 µM
# [1] = system: RAW-Dual (murine macrophage reporter line); assay: NF-kB reporter (SEAP) activity fold change vs agonist alone; higher = enhanced NF-kB activity
# Outline: (§1)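 In 384-well plates holding 50 000 RAW-Dual murine macrophage reporter cells per well, compound at 10 μM final was pre-incubated for 1 hour at 37 °C, after which a PRR agonist was added overnight. Supernatant SEAP read with QUANTI-Blue at 620 nm absorbance reported NF-κB, and Lucia luciferase read with QUANTI-Luc luminescence reported IRF. Fold change values come from dividing each reporter signal by the mean of agonist-only control wells on the same plate, averaged over replicate plates with propagated errors.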
# [2] = system: RAW-Dual (murine macrophage reporter line); assay: IRF reporter (Lucia luciferase) activity fold change vs agonist alone; higher = enhanced IRF activity
# Outline: as §1
# [3] = system: RAW-Dual (murine macrophage reporter line); assay: viability score (confluency relative to resting cells, overnight) (fraction); higher = more viable, active = viable (0.7 or more)
# Outline: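 RAW-Dual macrophages in 384-well plates were treated overnight with compound at 10 μM final. IncuCyte imaging recorded confluency, and IncuCyte software built two confluency masks across every imaged well. The viability score expresses confluency relative to resting cells and was judged against a cutoff, which a compound met only if both masks exceeded 70% of resting cells.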
# [4] = agonist: CpG ODN 1826 0.5 ug/mL
SMILES,"NF-kB reporter [1, 4]",NF-kB reporter ([1]; agonist: LPS 0.1 ug/mL),NF-kB reporter ([1]; agonist: MPLA […]),IRF reporter ([2]; agonist: 3'3'-cGAMP 10 ug/mL),IRF reporter ([2]; agonist: LPS 0.1 ug/mL),IRF reporter ([2]; agonist: MPLA […]),viability score [3]
CC(O)c1cn(-c2cccc(C(F)(F)F)c2)nn1 (centres undefined),1.05 ± 0.35,1.16 ± 0.072,1.04 ± 0.078,0.861 ± 0.038,1.15 ± 0.12,1.23 ± 0.17,1 (active)
Nc1nc2ccc(OC(F)(F)F)cc2s1,0.955 ± 0.13,1.09 ± 0.3,1.02 ± 0.059,1.07 ± 0.044,1.15 ± 0.24,0.928 ± 0.14,0.965 (active)
CCc1c(C)[nH]c2c1C(=O)C(CN1CCOCC1)CC2.Cl (centres undefined),0.108 ± 0.0046,0.221 ± 0.024,0.714 ± 0.042,0.752 ± 0.039,1.5 ± 0.24,1.4 ± 0.43,0.855 (active)
CC(C)(C)c1cc(NCc2ccccn2)n2ncc(-c3ccc(Cl)cc3)c2n1,0.256 ± 0.019,0.477 ± 0.032,0.79 ± 0.025,0.296 ± 0.028,0.962 ± 0.12,3.1 ± 0.86,0.978 (active)
CCOc1nc2cccc(C(=O)O)c2n1Cc1ccc(-c2ccccc2-c2nc(=O)o[nH]2)cc1,1.29 ± 0.17,1.14 ± 0.32,1.12 ± 0.073,0.886 ± 0.042,1.41 ± 0.38,1.31 ± 0.12,1 (active)
Cc1cc(OC2CCN(S(=O)(=O)CCc3ccccc3)C2)cc(=O)n1C (centres undefined),1.13 ± 0.069,0.929 ± 0.088,1.15 ± 0.067,0.7 ± 0.054,0.785 ± 0.19,0.738 ± 0.29,0.975 (active)
CCN(CC)C(=O)/C(C#N)=C/c1cc(O)c(O)c([N+](=O)[O-])c1,1.23 ± 0.23,1.08 ± 0.45,0.864 ± 0.055,0.905 ± 0.035,1.22 ± 0.43,1.11 ± 0.095,0.992 (active)
O=C(COC(=O)c1ccc2ccccc2n1)c1ccc(Br)cc1,0.988 ± 0.16,1.05 ± 0.11,1.06 ± 0.14,0.972 ± 0.033,1.29 ± 0.25,1.42 ± 0.26,1 (active)
O=C(NCCn1nc(-c2ccccn2)c2c1CCCC2)c1c(F)cccc1Cl,1.12 ± 0.062,1.19 ± 0.12,0.921 ± 0.043,0.975 ± 0.049,1.1 ± 0.068,1.2 ± 0.26,1 (active)
CC(N)c1ccc(Nc2ncc3cc(-c4ccncc4)ccc3n2)cc1.Cl.Cl.Cl (centres undefined),0.419 ± 0.069,1.26 ± 0.08,2.73 ± 0.16,0.173 ± 0.014,0.28 ± 0.05,0.42 ± 0.042,0.174 (inactive)
Cc1cc(C#N)cc(C)c1Oc1nc(Nc2ccc(C#N)cc2)nc(N)c1Br,1.15 ± 0.049,1.3 ± 0.1,1.5 ± 0.14,1.39 ± 0.21,1.05 ± 0.24,1.28 ± 0.42,0.97 (active)
CCCC1CCC(c2ccc(C(=O)NNC(=O)c3ccc(C4CCC(CCC)CC4)cc3)cc2)CC1 (centres undefined),0.984 ± 0.059,1.01 ± 0.07,0.936 ± 0.059,0.898 ± 0.035,1.43 ± 0.11,1.13 ± 0.21,1.01 (active)
CC(=O)N1CCC(C(=O)NC(Cn2nccn2)c2ccccc2)CC1 (centres undefined),0.87 ± 0.05,1.06 ± 0.09,1.05 ± 0.082,1.04 ± 0.051,1.34 ± 0.25,1.56 ± 0.46,0.935 (active)
CC(C)Cc1ccc(C(C)C(=O)O)cc1.NCCCC[C@H](N)C(=O)O (centres undefined),1.11 ± 0.26,0.97 ± 0.05,0.963 ± 0.064,0.903 ± 0.032,1.47 ± 0.16,1.41 ± 0.18,0.536 (inactive)
CC(=NOCON=C(C)c1ccc(Cl)c(Cl)c1)c1ccc(Cl)c(Cl)c1,0.944 ± 0.057,0.993 ± 0.086,0.936 ± 0.07,0.974 ± 0.034,1.38 ± 0.14,1.18 ± 0.1,1.01 (active)
COC1CCN(C2CCN(S(=O)(=O)c3ccccc3)CC2)CC1,0.839 ± 0.077,1.01 ± 0.082,0.977 ± 0.062,0.981 ± 0.065,1.08 ± 0.14,1.03 ± 0.23,1.01 (active)
CC(C)=CCC/C(C)=C/CC/C(C)=C/CSc1ccccc1C(=O)O,1.32 ± 0.071,0.929 ± 0.074,2.18 ± 0.19,0.18 ± 0.011,0.52 ± 0.084,0.721 ± 0.16,0.902 (active)
CC1=NN(c2ccc(S(N)(=O)=O)cc2)C(=O)C1=Cc1ccc(C)s1,1.09 ± 0.074,1.08 ± 0.072,1.33 ± 0.14,0.868 ± 0.033,1.86 ± 0.15,1.54 ± 0.14,0.981 (active)
NC(=O)c1ncn([C@@H]2O[C@H](CO)[C@@H](O)[C@H]2O)c1N,1.11 ± 0.086,1.03 ± 0.051,1.04 ± 0.041,0.94 ± 0.052,0.977 ± 0.089,0.949 ± 0.12,0.994 (active)
O=C(c1cccs1)c1nc2c(n1O)CCCCC2,1.01 ± 0.079,1.02 ± 0.076,0.967 ± 0.069,0.992 ± 0.056,1.17 ± 0.18,0.858 ± 0.085,0.899 (active)
CCOc1cc2ncc(C#N)c(Nc3ccc(F)c(Cl)c3)c2cc1NC(=O)/C=C/CN(C)C,0.714 ± 0.27,0.512 ± 0.048,0.445 ± 0.097,0.158 ± 0.019,0.374 ± 0.04,0.22 ± 0.019,0.968 (active)
Cc1c(C)c2c(c(C)c1O)CCC(C)(C(=O)O)O2 (centres undefined) [Prestw-530],1.14 ± 0.13,1.03 ± 0.078,0.98 ± 0.03,0.986 ± 0.042,0.98 ± 0.054,1.03 ± 0.1,0.998 (active)
CCSc1nc(-c2cccs2)cc(C(F)(F)F)c1C#N,0.77 ± 0.078,1.05 ± 0.069,1.66 ± 0.063,0.904 ± 0.13,1.18 ± 0.12,1.9 ± 0.25,0.999 (active)
COc1cc(CNCc2ccc3ccccc3c2)cc(OC)c1,1.26 ± 0.12,0.986 ± 0.1,1.24 ± 0.1,1.19 ± 0.35,0.906 ± 0.043,2.05 ± 0.17,0.589 (inactive)
COc1ccc(C=CC(=O)Nc2sc(C(=O)OC(C)C)c(C)c2C(N)=O)cc1,0.846 ± 0.076,0.798 ± 0.045,0.958 ± 0.086,0.949 ± 0.043,1.44 ± 0.092,1.57 ± 0.17,1 (active)
O=C(Nc1ccccc1Cl)c1ccc(OCC2CCCO2)nc1 (centres undefined),1.17 ± 0.066,1.06 ± 0.12,0.981 ± 0.026,1.3 ± 0.35,1 ± 0.058,0.976 ± 0.098,0.999 (active)
CCCC(=O)Nc1ccc(N2CCOCC2)c(Cl)c1,1.09 ± 0.21,1.04 ± 0.098,0.964 ± 0.098,0.875 ± 0.026,1.28 ± 0.22,1.21 ± 0.12,1 (active)
